From PubChem
The list is not random: actives were taken first. Their share in the collection is about 3.2%.
MsrA inh = bovine MsrA inhibition; AID 651718; inhibition, % at 15.5 µM; 0.75% of 360,000 active; purified bovine MsrA, absorbance read-out; in the data active = inhibition above about 4.5%;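 also: 0% = vehicle wells with enzyme and 100% = reference inhibitor wells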
DSG3 Ab inh = inhibitors of pemphigus antibody binding to human desmoglein-3 | binding (percent of control), % at 10 µM | 0.48% of 310,000 active | DSG3-coupled beads, scFv-anti-DSG3-GFP binding, flow cytometry; active compounds read low | AID 588358;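 active = binding more than 3 SD below its plate's average and above zero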;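 also: hits lower antibody fragment binding to DSG3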
bovine MsrA act = bovine methionine sulfoxide reductase A activation; activation, % at 10.6 µM; 0.3% of 360,000 active; purified bovine MsrA, absorbance read-out; in the data active = activation above about 7.5%;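 also: 0% = vehicle and 100% = reference activator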
NadD inh = blocks S. aureus nicotinate mononucleotide adenylyltransferase; 0.78% of 360,000 active; purified NadD enzyme, colorimetric absorbance read-out; AID 602399; inhibition, % at 20 µM; in the data active = inhibition above about 26%
DAGLB inh = blocks human DAGLB lipase activity | 0.059% of 340,000 active | HEK293T DAGLB membrane lysate, EnzChek fluorogenic substrate | inhibition, % at 5.17 µM; in the data active = inhibition above about 34%;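 also: 0% = enzyme with vehicle and 100% = wells lacking enzyme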
Target sequence (Q8NCG7 whole entry, looked up): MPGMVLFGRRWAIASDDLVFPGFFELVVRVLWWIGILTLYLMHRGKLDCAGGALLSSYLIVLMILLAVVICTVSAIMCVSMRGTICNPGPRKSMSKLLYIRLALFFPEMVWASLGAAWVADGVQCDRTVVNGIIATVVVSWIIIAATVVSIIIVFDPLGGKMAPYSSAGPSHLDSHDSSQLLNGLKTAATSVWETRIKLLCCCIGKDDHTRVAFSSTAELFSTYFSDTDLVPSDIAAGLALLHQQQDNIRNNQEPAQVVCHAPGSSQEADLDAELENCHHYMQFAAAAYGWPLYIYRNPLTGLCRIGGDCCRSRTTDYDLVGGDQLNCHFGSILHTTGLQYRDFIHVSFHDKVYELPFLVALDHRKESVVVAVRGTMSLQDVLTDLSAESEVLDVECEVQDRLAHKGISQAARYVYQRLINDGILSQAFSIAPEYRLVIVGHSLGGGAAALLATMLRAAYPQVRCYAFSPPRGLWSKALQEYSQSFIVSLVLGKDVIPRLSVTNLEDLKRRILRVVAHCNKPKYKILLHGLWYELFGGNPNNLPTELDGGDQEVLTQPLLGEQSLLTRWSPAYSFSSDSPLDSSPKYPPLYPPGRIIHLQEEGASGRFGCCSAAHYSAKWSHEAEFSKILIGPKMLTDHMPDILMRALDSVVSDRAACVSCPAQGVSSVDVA
rCAG binder = r(CAG) repeat RNA binding; inhibition, % at 3 µM; TO-PRO-1 dye displacement fluorescence; 1.3% of 370,000 active; AID 651821;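 active = inhibition above the plate cutoff, the mean of all test compounds on that plate plus 3 SD, cut at about 35% in these data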;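 also: 0% = DMSO alone and 100% = 100 µM mitoxantrone as full dye displacement; higher means more dye released from RNA so lower well fluorescence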
rCAG binder conf = r(CAG) RNA repeat binding, confirmation; 70% of 4,300 active; shares compounds with rCAG binder; inhibition, % at 3 µM; AID 652065; TO-PRO-1 dye displacement fluorescence;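 active = inhibition above a per-plate cutoff, the mean inhibition of sample wells plus 3 SD, cut at about 35% in these data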;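 also: loss of TO-PRO-1 fluorescence as compound displaces dye from 1x1 AA loop RNA; 0% = DMSO only wells and 100% = 100 µM mitoxantrone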
dCAG dye counter = disrupts DNA CAG TO-PRO-1 complex, flagging rCAG hits | AID 652068 | d(CAG) DNA oligo TO-PRO-1 dye displacement, fluorescence | shares compounds with rCAG binder | 94% of 4,300 active | inhibition, % at 3 µM;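 active = inhibition above its plate's cutoff, the mean test-well inhibition plus 3 SD, cut at about 4.8% in these data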;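 also: 0% = DNA dye mix with DMSO and 100% = 100 µM mitoxantrone; hits displace the dye from DNA and so lower well fluorescence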
Numbers without * were called inactive; nt = not tested or not shown.

SMILES	MsrA inh	DSG3 Ab inh	bovine MsrA act	NadD inh	DAGLB inh	rCAG binder	rCAG binder conf	dCAG dye counter
CC(=O)c1cc(-c2ccc(Cl)c(Cl)c2)c(=O)n2c1CCC2	nt	nt	nt	nt	nt	4.3	nt	nt
Cc1ccc2nc(N/C(=N/S(=O)(=O)c3ccc(F)cc3F)c3ccccc3)sc2c1	1.4	101.5	-4.8	2.7	2.4	45.9*	47.7*	14.5*
CCCCCCN1C=CC(=C/C=C(\C#N)C(=O)OCC)C=C1	0.3	145.9	-2.8	1.6	-119.2	-65.9	nt	nt
Oc1c(Cl)cc(Cl)cc1/C=N/NC(=S)NC1CC2C=CC1C2 (stereo unspecified)	0.8	91.5	-7.2	15.9	33.8	65.6*	81.1*	47.4*
O=C1C(Nc2ccccc2)=C/C(=N/S(=O)(=O)c2cccs2)c2ccccc21	nt	106.4	-1.2	0.9	28.5	nt	nt	nt
Cc1ccc(O)c(-c2cc(C(=O)Nc3ccc(S(=O)(=O)Nc4nccc(C)n4)cc3)[nH]n2)c1	-0.6	86.1	-7.6	6.1	5.4	58.9*	48.5*	17.4*
Cc1ccc(-n2c(=S)sc3c(=O)n(-c4ccccc4C)c(SCC(=O)O)nc32)cc1C	1.2	111.0	-2.6	3.1	5.9	41.2*	67.6*	28.4*
CCOC(=O)CC1=NN(c2ccccc2)C(=O)C1	1.2	97.6	2.6	-3.7	13.1	37.8*	8.6	5.0*
O=C(CSc1cc([N+](=O)[O-])cc(S(=O)(=O)Cc2ccccc2)c1)NC1CC1	-1.5	103.6	-3.4	-3.8	-0.1	56.0*	5.4	5.6*
Cc1ccc(OCc2n[nH]c(=S)n2-c2ccc(Cl)cc2)cc1	0.7	108.1	0.3	1.7	2.0	14.9	nt	nt
CCCCCNC(=O)c1ccc2c(=O)[nH]c3c(C(=O)NCC4CCCO4)sc(=S)n3c2c1 (stereo unspecified)	0.7	nt	-0.1	25.4	21.4	58.9*	85.8*	61.7*
Cc1ccc(SCC(=O)Nc2ccc(S(=O)(=O)Nc3nccs3)cc2)cc1	-0.8	94.1	-8.3	-2.1	-0.5	48.7*	50.2*	14.6*
O=c1c(O)c(-c2ccc(O)c(O)c2)oc2cc(O)cc(O)c12	1.4	75.9	-4.2	-3.7	5.8	36.2*	27.7	8.1*
Cc1cc(=O)oc2cc(NC(=O)c3ccccc3C(=O)O)ccc12	3.7	112.3	-6.8	-1.1	-0.1	-1.5	nt	nt
O=C(COc1ccc2c(-c3ccccc3)cc(=O)oc2c1)NC(Cc1c[nH]c2ccccc12)C(=O)O (stereo unspecified)	3.8	91.5	-2.9	5.0	6.5	53.9*	49.4*	12.3*
CCOC(=O)N1CCC(Nc2c(-c3ccccc3)c(=O)c2=O)CC1	2.7	104.1	-3.3	-4.9	0.6	0.8	nt	nt
C#CCNC(=O)C[C@H]1C[C@@]2(C(=O)OC)C(=C[C@H](C3CCCC3)O[C@@H]2C)N(CCC2=CCCCC2)C1=O	nt	nt	nt	nt	nt	6.1	nt	nt
Cc1ccc(Nc2nc3c([nH]2)c(=O)n(C)c(=O)n3C)cc1	-0.3	96.2	2.0	-5.4	-2.8	50.6*	14.2	14.0*
N#Cc1c(-c2ccc(F)cc2)c(-c2ccc(F)cc2)nn(CCO)c1=O	1.1	96.3	-3.2	-0.2	2.5	-0.1	nt	nt
O=C1CC(=O)N(Cc2ccco2)C(=O)N1	1.6	95.3	-3.5	10.9	-3.3	35.1*	36.5*	12.5*
O=C(C1CCCN(S(=O)(=O)c2ccc([N+](=O)[O-])cc2)C1)N1CCN(Cc2ccccc2)CC1 (stereo unspecified)	nt	nt	nt	nt	nt	0.2	nt	nt
CC(c1ccccc1)N1C(=O)c2ccc(C(=O)Nc3ccccc3C(=O)O)cc2C1=O (stereo unspecified)	2.0	104.1	-6.1	-2.9	9.7	80.9*	86.9*	70.3*
CCCCC(NC(=O)Cc1c(C)c2cc3c(C)c(C)oc3c(C)c2oc1=O)C(=O)O (stereo unspecified)	1.4	109.9	-12.4	7.7	6.7	38.2*	41.0*	9.7*
O=C(NC(NC(=S)Nc1c(Cl)cccc1Cl)C(Cl)(Cl)Cl)c1cccc([N+](=O)[O-])c1 (stereo unspecified)	0.6	129.5	-2.6	1.6	3.5	46.7*	36.0*	15.7*
Cc1ccc(-c2csc(NC(=O)C3CC=CCC3C(=O)O)c2C(=O)OC(C)C)cc1 (stereo unspecified)	-1.0	120.4	-8.3	10.2	6.7	50.6*	58.0*	19.0*
SMILES	MsrA inh	DSG3 Ab inh	bovine MsrA act	NadD inh	DAGLB inh	rCAG binder	rCAG binder conf	dCAG dye counter
C[C@H](O)[C@@H]1C(=O)N2CCc3ccc(-c4ccccc4)cc3[C@@H]2C[C@@H]1N(C)C(=S)Nc1ccc(F)cc1	0.5	nt	-6.5	-5.1	-1.1	10.9	nt	nt
O=C(c1cccs1)N1CC[C@H]2[C@H](CCCN2Cc2cc(F)cc(F)c2)C1	nt	nt	nt	nt	nt	2.2	nt	nt
CCOC(=O)CSc1nc2c(sc(=S)n2-c2ccccc2)c(=O)n1-c1ccc(OC)cc1OC	2.3	104.1	-8.0	10.6	-1.7	10.1	nt	nt
CCCOc1ccc(C(=O)Nc2ccc(S(=O)(=O)Nc3onc(C)c3C)cc2)cc1	2.9	98.4	-15.1	3.0	4.7	48.7*	28.1	5.2*
O=C(O)CCn1cc(/C=C/C(=O)c2ccc(Cl)cc2)c(-c2ccc(Br)cc2)n1	2.7	90.3	-5.8	-0.9	5.7	58.9*	84.1*	49.2*
CC(=O)c1ccc(OCc2nnn(CC(=O)NS(=O)(=O)Cc3ccccc3)c2-c2ccccc2)cc1	-1.5	nt	-2.7	1.0	nt	55.8*	77.8*	41.0*
O=C(NC1CCCCN(Cc2cccc(F)c2)C1=O)c1ccc(-c2ccccc2)cc1 (stereo unspecified)	nt	nt	nt	nt	nt	5.5	nt	nt
O=C(CSc1nnc(-c2cnccn2)n1-c1ccccc1)c1ccccc1Br	nt	nt	nt	nt	nt	8.2	nt	nt
CN(Cc1ccccc1)C(=O)C1(C)CCN1C(=O)Cc1ccc(Cl)cc1Cl (stereo unspecified)	0.3	nt	-6.3	-0.8	nt	-1.7	nt	nt
Cc1ccc(CSc2nnc(-c3cc(-c4ccc(C)cc4)n[nH]3)n2N)cc1	nt	nt	nt	nt	nt	6.6	nt	nt
Cn1nnc(NC(=S)NC(=O)c2cc(Cl)ccc2Cl)n1	2.0	96.6	0.6	0.7	0.4	0.1	nt	nt
COc1cccc(-c2nc3n(n2)CCc2ccccc2-3)c1	-0.7	105.8	-8.8	-2.7	-6.5	2.4	nt	nt
CC1(C(=O)NS(=O)(=O)C2CC2)CCN(C(=O)c2ccc3ccccc3n2)C1 (stereo unspecified)	1.7	nt	0.5	2.7	nt	-0.8	nt	nt
CCc1ccc(-n2c(=S)sc3c(=O)n(-c4ccccc4C)c(SCC(=O)O)nc32)cc1	2.5	86.1	-10.7	0.7	6.8	41.2*	43.8*	12.7*
COc1ccc(N=C2NC(=O)/C(=C/c3ccc(O)c(OC)c3)S2)cc1	1.6	nt	-5.1	9.8	3.4	19.5	nt	nt
